Structures are written as SMILES. Read-outs that look alike come from different tables or passages of the source.

From paper PMC5540273 (PLoS ONE, 2017) come the findings set out here.

The subject of one test is PIK3CG. The following applies: concentration: 1 μM, replicates: in singlicate; n = 1.
For a further test, the system named is T1, PIK4CB.
T1 construct: gene PI4KB
The following applies: concentration: 1 μM, replicates: in singlicate; n = 1.

The subject of a further test is PIKFYVE. The following applies: concentration: 1 μM, replicates: in singlicate; n = 1.
Another test deals with PIM1. The settings on record: concentration: 1 μM, replicates: in singlicate; n = 1.
In the next test the test system is PIM2. The following applies: concentration: 1 μM, replicates: in singlicate; n = 1.
The next test relates to PIM3. The following applies: concentration: 1 μM, replicates: in singlicate; n = 1.
The next test relates to PIP5K1A. The settings on record: concentration: 1 μM, replicates: in singlicate; n = 1.
The next test relates to PIP5K1C. The following applies: concentration: 1 μM, replicates: in singlicate; n = 1.
The next test concerns PIP5K2B. The following applies: concentration: 1 μM, replicates: in singlicate; n = 1.
The test system of a further test is T2, PIP5K2C.
T2 construct: gene PIP4K2C
The following applies: concentration: 1 μM, replicates: in singlicate; n = 1.

The next test deals with T3, PKAC-alpha.
T3 construct: gene PRKACA
The settings on record: concentration: 1 μM, replicates: in singlicate; n = 1.

The next test deals with T4, PKAC-beta.
T4 construct: gene PRKACB
The settings on record: concentration: 1 μM, replicates: in singlicate; n = 1.

The next test concerns PKMYT1. The settings on record: concentration: 1 μM, replicates: in singlicate; n = 1.
For the next test, the system named is PKN1. The following applies: concentration: 1 μM, replicates: in singlicate; n = 1.
Another test relates to PKN2. The following applies: concentration: 1 μM, replicates: in singlicate; n = 1.
The next test deals with PLK1. The following applies: n = 1.
The subject of a further test is PLK2. The following applies: concentration: 1 μM, replicates: in singlicate; n = 1.
The next test deals with PLK3. The following applies: concentration: 1 μM, replicates: in singlicate; n = 1.
The subject of a further test is PLK4. The following applies: concentration: 1 μM, replicates: in singlicate; n = 1.
The next test concerns PRKCD. The settings on record: concentration: 1 μM, replicates: in singlicate; n = 1.
[1] abbreviates: concentration: 1 μM, replicates: in singlicate.
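Further: KINOMEscan kinase panel screen.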

`COc1cccc(C2=C(N(C)c3ccccc3)C(=O)NC2=O)c1` [SB-334865]: the “%Inh” value with PIK3CG is given as 0%; in the test on PIK4CB, 0%; in the test with PIKFYVE, 2%; in the test with PIM1 it was 0%; in the test on PIM2, 0%; in the test on PIM3, 0%. Besides, the “%Inh” value with PIP5K1A is recorded as 0%; in the test with PIP5K1C, 70%; with PIP5K2B, 6%; in the test on PIP5K2C, 30%; in the test with PKAC-alpha, 0%; with PKAC-beta, 0%. Moreover, the “%Inh” value came out at 1% in the test on PKMYT1; 0% in the test with PKN1; 0% in the test on PKN2; 0% in the test with PLK1 (setting [1]); 0% in the test with PLK2; 0% in the test with PLK3. In addition, the “%Inh” value with PLK4 is 17%; with PRKCD it was 0%.

On to `COc1ccc(Nc2nccc(N3CCC(NS(=O)(=O)c4ccc(NC(C)=O)cc4)C3)n2)cc1` (centres unmarked) [GSK1379729], for which the “%Inh” value with PIK3CG was 11%; with PIK4CB, 14%; in the test with PIKFYVE it was 11%; in the test on PIM1 it was 0%; with PIM2 it was 0%; in the test with PIM3, 0%. In addition, the “%Inh” value came out at 0% in the test on PIP5K1A; 49% in the test on PIP5K1C; 9% in the test with PIP5K2B; 62% in the test on PIP5K2C; 6% with PKAC-alpha; 0% with PKAC-beta. The “%Inh” value turned out to be 12% with PKMYT1; 37% in the test on PKN1; 2% with PKN2; 12% in the test on PLK1 (setting [1]); 0% in the test with PLK2; 0% in the test on PLK3. For the same compound, the results for the “%Inh” value in the test on PLK4 and with PRKCD were 8% and 0%, respectively.

For `COc1cc2ncn(-c3cc(OCc4ccncc4)c(C(N)=O)s3)c2cc1OC` [GSK336313], the “%Inh” value with PIK3CG amounted to 12%; in the test with PIK4CB, 0%; in the test on PIKFYVE it was 0%; in the test with PIM1 it was 0%; with PIM2, 0%; in the test with PIM3, 0%. For the same compound, the “%Inh” value in the test with PIP5K1A was 0%; with PIP5K1C, 30%; in the test with PIP5K2B, 22%; in the test on PIP5K2C it was 0%; in the test on PKAC-alpha it was 0%; in the test with PKAC-beta, 0%. Besides, the “%Inh” value worked out at 0% in the test on PKMYT1; 31% in the test on PKN1; 0% in the test with PKN2; 81% in the test on PLK1 (1 µM); 96.6% in the test with PLK2; 55% with PLK3. The “%Inh” value in the test with PLK4 worked out at 7%; in the test on PRKCD, 0%.

Consider `Cn1c(=O)c(F)c(Nc2ccc(I)cc2F)c2c(=O)n(OC[C@H](O)CO)cnc21`, for which the “%Inh” value was 0% in the test with PIK3CG; 0% with PIK4CB; 6% in the test with PIKFYVE; 5% in the test with PIM1; 13% in the test with PIM2; 0% in the test with PIM3. The “%Inh” value with PIP5K1A came to 11%; in the test on PIP5K1C, 22%; in the test on PIP5K2B, 9%; in the test on PIP5K2C it was 12%; in the test with PKAC-alpha it was 10%; with PKAC-beta it was 35%. Further, the “%Inh” value in the test with PKMYT1 is on record as 0%; with PKN1, 0%; in the test on PKN2, 0%; with PLK1 (setting [1]), 14%; in the test with PLK2, 0%; with PLK3, 0%. For the same compound, the “%Inh” value with PLK4 and in the test on PRKCD was 4% each time.

On to `COC(=O)c1c(-c2ccccc2)c2cc(Br)ccc2c(=O)n1Cc1ccc(S(C)(=O)=O)cc1`, for which the “%Inh” value came out at 1% with PIK3CG; 5% with PIK4CB; 0% in the test on PIKFYVE; 9% in the test with PIM1; 14% in the test on PIM2; 9% with PIM3. The “%Inh” value with PIP5K1A was determined as 19%; in the test on PIP5K1C, 0%; in the test with PIP5K2B, 23%; with PIP5K2C, 0%; with PKAC-alpha, 11%; with PKAC-beta, 0%. Moreover, the “%Inh” value in the test on PKMYT1 stood at 0%; with PKN1 it was 1%; in the test with PKN2 it was 0%; in the test on PLK1 (setting [1]), 0%; with PLK2, 17%; with PLK3 it was 15%. For the same compound, the “%Inh” value came to 32% in the test on PLK4 and 0% in the test with PRKCD.

With `COc1cc2ncn(-c3cc(OCCCc4ccccc4)c(C(N)=O)s3)c2cc1OC` [GSK205189], the “%Inh” value in the test on PIK3CG, in the test on PIK4CB, in the test with PIKFYVE, in the test with PIM1, in the test on PIM2 and with PIM3 was 0% throughout. Moreover, the “%Inh” value in the test on PIP5K1A worked out at 0%; with PIP5K1C, 69%; in the test on PIP5K2B, 0%; with PIP5K2C, 9%; in the test with PKAC-alpha, 0%; in the test with PKAC-beta, 5%. Besides, the “%Inh” value in the test with PKMYT1 was 0%; in the test on PKN1, 0%; in the test with PKN2, 16%; in the test with PLK2 it was 98.2%; in the test with PLK3, 92.3%; with PLK4, 0%. In addition, the “%Inh” value with PRKCD is 0%.

For the compound `CCS(=O)(=O)c1ccc(OC)c(Nc2ncc(-c3ccc(F)cc3)o2)c1.Cl` [GW591947], the “%Inh” value in the test with PIK3CG, in the test on PIK4CB, in the test on PIKFYVE, in the test with PIM1, with PIM2 and in the test on PIM3 was 0% in each case. Besides, the “%Inh” value is given as 0% with PIP5K1A; 23% in the test on PIP5K1C; 3% in the test on PIP5K2B; 2% with PIP5K2C; 0% in the test on PKAC-alpha; 14% in the test on PKAC-beta. In addition, the “%Inh” value worked out at 7% in the test with PKMYT1; 0% in the test with PKN1; 15% in the test on PKN2; 0% with PLK1 (setting [1]); 0% in the test with PLK2; 0% with PLK3. The “%Inh” value in the test with PLK4 is 0%; in the test on PRKCD, 2%.

On to `COc1ccc(-c2cc3c(C)nc(N)nc3n([C@H]3CC[C@H](OCCO)CC3)c2=O)cn1`, for which the “%Inh” value with PIK4CB worked out at 96.1%; with PIKFYVE it was 11%; in the test with PIM1 it was 0%; with PIM2 it was 44%; in the test with PIM3, 0%; in the test with PIP5K1A it was 0%. The “%Inh” value in the test with PIP5K1C was determined as 1%; in the test on PIP5K2B, 2%; in the test on PIP5K2C it was 9%; with PKAC-alpha, 3%; in the test with PKAC-beta it was 0%; in the test on PKMYT1, 0%. The “%Inh” value with PKN1 is reported as 5%; with PKN2, 0%; in the test on PLK1 (setting [1]), 0%; in the test with PLK2, 0%; with PLK3 it was 0%; in the test with PLK4, 1%. Further, the “%Inh” value with PRKCD amounted to 2%.

For `COc1cc2ncn(-c3cc(OCc4ccncc4Br)c(C(N)=O)s3)c2cc1OC` [GW854278], the “%Inh” value came out at 55% in the test with PIK3CG; 23% in the test with PIK4CB; 17% in the test on PIKFYVE; 0% in the test on PIM1; 0% in the test on PIM2; 2% in the test on PIM3. In addition, the “%Inh” value in the test with PIP5K1A stood at 0%; with PIP5K1C, 86%; with PIP5K2B it was 41%; with PIP5K2C, 81%; in the test on PKAC-alpha it was 0%; with PKAC-beta, 0%. For the same compound, the “%Inh” value in the test with PKMYT1 was determined as 0%; in the test on PKN1 it was 10%; with PKN2 it was 0%; in the test on PLK1 (setting [1]), 99.9%; in the test on PLK2, 99.7%; in the test on PLK3, 99.2%. For the same compound, the “%Inh” value in the test with PLK4 stood at 4%; in the test on PRKCD, 7%.

In the case of `Nc1nc(-c2ccccc2F)c(-c2ccnc3ccccc23)s1` [GW560459], the “%Inh” value is 0% in the test with PIK3CG; 0% with PIK4CB; 0% in the test on PIKFYVE; 0% in the test on PIM1; 0% in the test with PIM2; 3% with PIM3. For the same compound, the “%Inh” value with PIP5K1A was determined as 13%; in the test on PIP5K1C it was 46%; in the test on PIP5K2B it was 4%; in the test with PIP5K2C, 59%; in the test on PKAC-alpha, 0%; in the test with PKAC-beta it was 3%. The “%Inh” value in the test with PKMYT1 is on record as 0%; in the test with PKN1, 3%; in the test on PKN2, 0%; in the test with PLK1 (setting [1]), 2%; in the test with PLK2 it was 0%; in the test on PLK3, 0%. The “%Inh” value in the test on PLK4 and with PRKCD was 0% in each case.

As to `O=c1cc(N2CCOCC2)nc2n(Cc3ccc(F)c(Cl)c3)ccn12` [GSK2297099], the “%Inh” value is on record as 23% in the test on PIK3CG; 20% in the test on PIK4CB; 0% in the test on PIKFYVE; 11% in the test on PIM1; 0% in the test with PIM2; 19% with PIM3. For the same compound, the “%Inh” value in the test on PIP5K1A, with PIP5K1C, with PIP5K2B, in the test on PIP5K2C, in the test with PKAC-alpha and in the test on PKAC-beta was 0% in each case. The “%Inh” value in the test with PKMYT1 is 10%; with PKN1 it was 11%; with PKN2 it was 0%; in the test on PLK1 (setting [1]) it was 54%; in the test with PLK2, 0%; with PLK3, 6%. Moreover, the “%Inh” value in the test on PLK4 and in the test on PRKCD was 0% throughout.
